Measured values published in PMC6212790, “How bacterial xenogeneic silencer rok distinguishes foreign from self DNA in its resident genome”.
The full ranking holds about 33,000 sequences; the median of “e-score” is about -0.037, and the highest 2% start at about 0.34. This is one part of a sample in which the highest values are shown more often than they occur.

Target: T1, GST-Rok (full length) (Bacillus subtilis subsp. subtilis str. …, UniProt O34857 1-191)
T1 sequence: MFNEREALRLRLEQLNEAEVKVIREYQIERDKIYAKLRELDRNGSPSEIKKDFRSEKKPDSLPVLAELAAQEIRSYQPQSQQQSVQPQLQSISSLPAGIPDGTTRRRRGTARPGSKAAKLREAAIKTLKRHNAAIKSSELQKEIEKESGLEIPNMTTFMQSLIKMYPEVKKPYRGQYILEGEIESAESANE
Assay: protein binding microarray; Rok is a gene silencer of Bacillus subtilis; high values mean tight binding
Conditions: protein: recombinant; tags: GST (pTH5325, pDEST15-Magic modified); dsDNA, one strand shown
In short: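 Every oligonucleotide joins a 25-mer constant primer to a 35-mer variable part drawn from a de Bruijn sequence of order 10, so each non-palindromic 8-mer appears at least 32 times and each palindromic 8-mer 16 times. The preference for every 8-mer is reported as a unitless, rank-based enrichment score (E-score). This score spans 0.5 for the most favored 8-mer to −0.5 for the most disfavored.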

Sequence	binding signal [E-score]
GATATAGC	0.0453
AGATATAT	0.395
ATAGTTTG	0.364
GATTACTA	0.2
AACATACG	0.205
CTAATCGC	0.18
GTAATTTA	0.355
AACTAAAA	0.345
ATAACTAG	0.243
GGTAGTCA	0.125
ATATGTTC	0.184
CCAATTGC	0.145
AAACTAAT	0.332
TATAACCA	0.27
AGTATCTC	0.238
ATGAATTA	0.353
ATGTCGCG	-0.0435
AGGTAGAA	0.419
CCGATTTC	-0.187
ACAGAACC	-0.171
CATTGACA	0.0572
CTACATTA	0.355
GAAATACA	0.184
CATAAAGA	0.0223
GGTAATCA	0.0323
AAAACTAT	0.433

Sequence	binding signal [E-score]
ATATACAA	0.389
CTTTATAC	0.226
ACTATTAA	0.289
ACTAGATA	0.402
CAAGTTGC	-0.00109
AAAACTAA	0.254
GAATGGAC	-0.0766
CACTACAA	0.143
GTAGGAAC	0.0415
GGTAGACA	0.0655
ATTAGTAA	0.314
CCTACCTC	0.0499
CCTAACTA	0.26
CGGCCAAC	-0.111
ATACTGAA	0.103
GTAGTTCA	0.217
ACCTACAA	0.265
ACATATTA	0.345
ACATATAG	0.193
AGTAGATA	0.442
ACGATTCA	-0.00504
CTACAGAC	0.12
ACTATAAA	0.341
CGGTAATC	-0.0198
GGGAATGA	-0.0881
CGCGGTTA	-0.0283

Sequence	binding signal [E-score]
GTACTGTA	0.155
ATGCCGCA	-0.0383
CTTCTATC	0.265
ACAAGTAA	0.185
GAAACCGA	-0.119
ACTACCAA	0.305
CGTCGCAA	-0.166
CACGTATG	0.0605
CCTAGATA	0.101
AACCTCGC	-0.106
AATATCTC	0.203
TATGTCGA	0.132
CATTATAA	0.228
GATATATA	0.365
CAAATCTC	0.0513
CTAGCTTA	0.26
TACAAATA	0.375
GGTCGCAA	0.0661
AGTTTCTA	0.402
CGTAGTTC	0.255
GACTAGTA	0.365
AGATTTTA	0.294
ATCGTTTA	-0.0103
ATCTCTAG	-0.00242
AAATACGA	0.118
GCTATCAA	0.164

Sequence	binding signal [E-score]
AACTATAA	0.326
CGACTATA	0.151
ACGGGTTC	-0.114
CTAAATAA	0.251
CGAGGCCA	-0.199
GCCATCTA	0.0099
AAAATAAA	0.199
AGATACCG	0.12
CATAATAG	0.243
TCAAGCAA	-0.0617
AACTATAT	0.362
CTTGTTTC	0.0903
CCTATGAA	-0.0665
GGAAGGTA	0.0109
CAAACCAG	-0.185
CCAAGTGG	-0.0692
GATCTACA	0.369
GTACCAGA	-0.0447
GACTACAA	0.12
TGTAGGAA	0.0806
CAAACCTA	0.145
ACAGCGAT	-0.0187
GTCATATA	0.291
CAGTAGAG	0.142
ATATACCG	0.385
AGCTAGTC	0.078

Sequence	binding signal [E-score]
ATATAAAA	0.288
AATAACTA	0.341
ACTACAAG	0.22
CAATGGTA	0.322
AATTCTAA	0.252
CTTATAAA	0.0863
GATACATA	0.388
CGTCGTTC	-0.0713
AGCGGTTA	-0.138
CATTTTAC	0.349
CCAGTTTC	-0.0817
GGAGTTTA	0.0513
TACTTATA	0.321
GTGCTATA	0.147
CTACTATA	0.399
ACTAATTA	0.438
GTAGTACA	0.236
AGTCTCTA	0.0503
ACGACATG	0.136
CATATATG	0.343
AAGCTAGC	0.137
AAAGCCTG	-0.18
GATAGCAA	0.189
CACAGTAG	0.0684
TCCTACAA	0.0302
ATATCTAG	0.346

Sequence	binding signal [E-score]
CTATGATA	0.172
AGTGAAAC	-0.00421
AATAGTAG	0.469
CAAAGTTA	0.0253
CATGTAGA	0.374
AGAGTGAA	-0.0866
ATACATAA	0.316
TTAGATAA	0.251
CTAATTTA	0.286
CTACCTAC	0.346
AACTTCAT	0.0811
GTACATAC	0.28
CCATATAG	0.0758
GACATACA	0.0575
TGGCCGAA	-0.123
AACCCAAC	0.212
GACTACTC	0.132
GCATCGAC	0.0744
TATACACA	0.2
AAAAACTA	0.417
ACTAGTAG	0.426
AGGCTGTA	0.00795
GCAATGTA	0.23
ACTTATAT	0.332
TAGGCTAA	-0.112
AACGGCTG	0.0377

Sequence	binding signal [E-score]
CGTAAAAA	0.0957
AAATAGCC	0.046
TTACTAAA	0.32
AGTTCTAT	0.213
AACAGTAA	0.294
GTATTATA	0.35
AGTAATCG	0.0386
CGTACAAC	0.103
AGCTAGAA	0.329
GTTAACGA	0.241
ACAAAACT	0.085
AGTTTCCA	0.18
ACTGATAA	0.273
ACATATTC	0.27
CTAGGTGA	-0.041
CAAACTAA	0.378
CAGTACTG	0.0294
GCAGTATA	0.275
CATTGTTC	0.00988
CGATCTAG	0.214
AACATAAG	0.23
ATCTACCA	0.48
GTATATGA	0.216
GATTTTAC	0.18
ATCGATAG	0.361
GTAGTTTA	0.382

Sequence	binding signal [E-score]
GAAACTAC	0.469
AAGTAGAT	0.374
GTCATAAA	0.154
TTAGAAAA	0.185
ACGTAAAG	0.0236
ACAGGTCT	-0.119
TCGAGAAA	0.135
ATTGTTAC	0.15
AGAATCTA	0.337
ATAAACTC	0.15
GCTAACTA	0.341
AATCTAGG	0.231
AGTGGCAG	-0.029
ACCATGTA	0.385
AAGCTTGT	0.0413
AATCGATA	0.281
TACTAGGA	0.183
AAACTCTC	0.106
AGGCAAGC	-0.186
TATCTACA	0.348
ATACTAGA	0.349
ATTTACAG	0.24
ACGGTAGT	0.373
CAGAAATA	0.303
AGAGTAAT	0.197
TATGTACA	0.378

Sequence	binding signal [E-score]
AGTAGCGA	0.181
AACATTAA	0.133
ACTGTGGA	-0.123
AACTTCAC	-0.0432
CCACCTAA	-0.104
CAATAGAC	0.089
ATAGTTCC	0.135
CGAACTAC	0.358
CTACTTAA	0.372
AGGATTCA	-0.117
CAGATAGA	0.172
ACTTTTAC	0.224
CTAGATAC	0.22
ACTAGTCT	0.248
AGATAATG	0.225
ACTACTAC	0.4
AGTAAAAG	0.19
GAAGTTAA	0.277
GAAGTCCC	-0.124
AAGTCGCC	-0.0852
ATAGGTCC	0.123
CTATACCA	0.258
ACAAGACG	-0.0878
CTGGAACA	-0.0188
GAACACCA	-0.0539
ATACTACC	0.36

Sequence	binding signal [E-score]
AGAAGGAC	-0.175
ACAGCTCT	-0.118
CCCGGCAC	-0.109
ATTAACTA	0.398
AGAAACTG	0.12
GCCTACAA	0.107
GACTACCA	0.095
CCTATAGA	0.0582
ACGGTAGA	0.365
ATAATTCA	0.21
AGTACTAG	0.385
AGACCAAT	-0.0485
CATATATA	0.38
GGCTTTAC	0.00573
AAGTATAT	0.348
AAACTATC	0.412
CACTAGTG	0.0643
GCAAACTA	0.386
AAAAGTTC	0.114
CTATGTTA	0.285
ACTATTAC	0.407
ACTACTTA	0.432
CATGATCC	0.0194
ATTGTACG	0.266
CAGTAACG	0.112
ATACCATA	0.286

Sequence	binding signal [E-score]
ATACGTAA	0.323
CTATATGC	0.185
CCATATCC	-0.0185
CATCATTA	0.0295
AATAGTAA	0.325
ATACAATC	0.192
CTATTGTA	0.381
ATCTGGTC	-0.135
AAACTCTT	0.188
AATATATA	0.469
CAATATAC	0.34
ATATTGTG	0.172
CAATTTAC	0.288
AATCTACA	0.326
AACTACAT	0.419
GGTAGCAA	0.241
TGTTAACA	0.207
AGAAACAA	0.253
AGCGCTGG	-0.124
CATCTACA	0.177
CATATAGG	0.175
ACTCGGTA	0.363
CCTACTAG	0.0992
CATAGTAA	0.271
TCGGTAGA	0.231
CATACAAA	0.288

Sequence	binding signal [E-score]
CTACTATC	0.323
CCACTGCC	-0.199
GAGGTAGA	0.296
ATAGTCTA	0.0771
GCAACTGA	-0.0401
AAGATGGT	0.0131
CCAGGAGC	-0.14
TGTCCAAA	0.0695
ATTGTATA	0.32
GACAAATC	-0.0534
CTCTAGAC	-0.099
CTTTCTAA	0.162
CCAGTAGA	0.166
ATAGTTTA	0.346
GCATTAGA	0.129
ACCGCACT	0.0535
ACTTTTAT	0.355
GTCGGCAA	-0.0858
ATAATTCC	0.213
CGGAAATC	0.0575
ACAAATAC	0.249
TAAGCCGA	-0.0712
AACCATGC	-0.0502
ATCCTATG	0.106
ATTTTAAA	0.126
AATACTCT	0.11

Sequence	binding signal [E-score]
CATTGAAA	-0.0384
GAAATGTA	0.351
ATAGTATA	0.278
CTGGCAAA	-0.152
CCTAGTAG	0.233
AGAAATTC	0.228
GAGACTGA	0.0243
TCTAACAA	0.0589
TAAACTAA	0.288
ACTTAACC	0.121
CAGTCCAA	-0.0763
AGTATTTC	0.332
ACCTATGG	-0.177
AACTAGGT	0.361
AGTACTCA	0.0122
AGACGCTG	-0.151
CTAAGGGA	-0.154
GAAGCAAC	0.0226
AAGTCGAT	0.0686
ACATGTAT	0.167
TTTATAAA	0.367
CCCAAACC	-0.181
GCCGTTAA	-0.0418
ACGGTCTG	-0.0535
AGCTACTG	0.294
CTGTAGAC	0.117

Sequence	binding signal [E-score]
AGTACTGC	0.114
ATATACTC	0.288
ATACCTAT	0.333
CTAATGAA	0.0765
ACTTATAA	0.28
ATAACTTA	0.265
ATGGTGAG	-0.0135
ATAGTAAA	0.397
GTAATCCA	0.00713
AACTATCA	0.417
ATTAGTTG	0.334
GGTATATA	0.386
CATTACCG	0.00887
ACTAGTCA	0.352
ATTGTTTA	-0.087
ATATTCAT	0.319
